Results: PubChem BioAssay (EPA / NIEHS)
Inconclusive results are not listed. Active and inactive are the calls of the source. How the source made its calls, unless noted: active means hit-call score of the fitted dose curve at least 0.9, where 1 is the maximum; inactive means score below 0.9.

How the values were obtained:
[1] = CCTE_Shafer_MEA_dev_active_electrodes_number: CCTE's Neural Network Formation Assay for Number of Active Electrodes, Shafer Lab (AID 2284040; active means hit-call score of the fitted dose curve at least 0.9, where 1 is the maximum)
Method in brief: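 Developing rat cortical networks on MEAs, exposed DIV 0–12. Value is the AUC of active-electrode counts (≥5 spikes/min) from days 5, 7, 9, 12, relative to DMSO.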

[2] = CCTE_Shafer_MEA_dev_burst_rate: CCTE's Neural Network Formation Assay for Burst Rate, Shafer Lab (AID 2284042)
Method in brief: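 Rat primary cortical cultures on PEI/laminin MEA; compound from plating, re-dosed at DIV 5, 9 media change. Single-electrode bursts/recording length, well mean of active electrodes; AUC over DIV 5–12 recordings; loss-of-signal vs DMSO.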

[3] = CCTE_Shafer_MEA_dev_bursting_electrodes_number: CCTE's Neural Network Formation Assay for Number of Bursting Electrodes, Shafer Lab (AID 2284043; active means hit-call score of the fitted dose curve at least 0.9, where 1 is the maximum)
Method in brief: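 Number of electrodes reaching ≥1 burst every 2 min was recorded at DIV 5, 7, 9 and 12 and collapsed as trapezoidal area under the curve. Cultures were rat cortical neurons on MEA plates, dosed continuously from plating with medium and treatment refreshed on DIV 5 and 9.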

[4] = CCTE_Shafer_MEA_dev_per_burst_interspike_interval: CCTE's Neural Network Formation Assay for Burst Interspike Interval, Shafer Lab (AID 2284044);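 further: mean spike spacing inside bursts as AUC over recordings on days 5 7 9 12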
Method in brief: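 Primary rat cortical neurons on 48-well MEA plates, exposed from day 0 through day 12, treatment renewed at DIV 5 and 9. Within-burst interspike interval recorded days 5, 7, 9, 12, well-averaged, summarised as AUC; negative fit versus DMSO.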

[5] = CCTE_Shafer_MEA_dev_burst_duration_mean: CCTE's Neural Network Formation Assay for Mean Burst Duration, Shafer Lab (AID 2284045)
Method in brief: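 Mean single-electrode burst duration (first to last spike), averaged over bursting electrodes per well, then integrated as area-under-curve across recordings at days 5, 7, 9 and 12. Rat cortical cultures on MEAs, compound present from plating, refreshed at feeds.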

[6] = CCTE_Shafer_MEA_dev_inter_network_spike_interval_mean: CCTE's Neural Network Formation Assay for Mean Inter-network Spike Interval, Shafer Lab (AID 2284047)
Method in brief: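 Primary rat cortical neurons on PEI-coated 48-well MEAs (16 electrodes/well) were exposed from plating day 0 to DIV 12, with dosing renewed at DIV 5 and 9. Recordings at DIV 5, 7, 9, 12 were collapsed by trapezoidal AUC, loss-of-signal fit vs DMSO.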

[7] = CCTE_Shafer_MEA_dev_network_spike_number: CCTE's Neural Network Formation Assay for Number of Network Spikes, Shafer Lab (AID 2284048);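 further: synchronized bursts across electrodes counted on days 5 7 9 12 and integrated as AUC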
Method in brief: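 Number of network spikes (coordinated firing across electrodes) recorded on days 5, 7, 9 and 12 and summarised as area under the curve. Rat cortical cultures on MEA, continuous compound exposure with full medium/treatment exchange at DIV 5 and 9.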

[8] = CCTE_Shafer_MEA_dev_network_spike_peak: CCTE's Neural Network Formation Assay for Mean Number of Electrodes in Network Spike, Shafer Lab (AID 2284049)
Method in brief: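 Rat cortical primary culture, 1.5 x 10^5 cells/well, 48-well MEA (16 electrodes/well). Dosing day 0 through DIV 12, full media/compound exchange DIV 5, 9. AxIS adaptive spike detection; AUC over days 5/7/9/12; loss-of-signal vs DMSO.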

[9] = CCTE_Shafer_MEA_dev_spike_duration_mean: CCTE's Neural Network Formation Assay for Mean Spike Duration, Shafer Lab (AID 2284051);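 further: mean network spike duration pooled as area under curve over DIV 5 to 12 recordings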
Method in brief: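 Rat cortical primary cultures, 48-well MEA (16 electrodes/well); compound from plating, renewed DIV 5, 9. Network spike duration (AxIS adaptive detector) recorded DIV 5/7/9/12, combined as trapezoidal AUC; loss direction vs DMSO.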

[10] = CCTE_Shafer_MEA_dev_network_spike_duration_std: CCTE's Neural Network Formation Assay for Standard Deviation of Network Spike Duration, Shafer Lab (AID 2284052);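 further: hits are decreases in network spike duration SD versus DMSO vehicle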
Method in brief: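 Rat cortical cultures, 1.5 x 10^5 cells/well, exposed continuously from plating to DIV 12 with media/compound renewal at DIV 5, 9. Spontaneous activity recorded DIV 5/7/9/12, AxIS adaptive spike detector; AUC across days; negative direction vs DMSO.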

[11] = CCTE_Shafer_MEA_dev_per_network_spike_spike_number_mean: CCTE's Neural Network Formation Assay for Mean Number of Spikes in a Network Spike, Shafer Lab (AID 2284053)
Method in brief: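 Rat cortical primary cultures on 48-well MEA; compound from day 0, re-dosed with full media change DIV 5, 9. Recorded DIV 5, 7, 9, 12; spikes in 0.05 s window at network-spike peak ÷ total network spikes; AUC; loss vs DMSO.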

[12] = CCTE_Shafer_MEA_dev_per_network_spike_spike_percent: CCTE's Neural Network Formation Assay for Percent of Spikes in a Network Spike, Shafer Lab (AID 2284054)
Method in brief: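 Metric: fraction of spikes falling in a 0.05 s window at network-spike peaks. Recordings were made on days 5, 7, 9 and 12 and collapsed by trapezoidal AUC. Cultures were rat cortical neurons on MEA plates, dosed continuously from plating, re-dosed at media changes.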

[13] = CCTE_Shafer_MEA_dev_LDH: CCTE's Lactate Dehydrogenase Assay for Cytotoxicity in the Neural Network Formation Assay, Shafer Lab (AID 2284068; active means hit-call score of the fitted dose curve at least 0.9, where 1 is the maximum;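 further: exposure for twelve days from plating with re-dosing on DIV 5 and 9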)
Method in brief: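 Rat cortical primary neurons, MEA culture; dosing day 0–12, full medium plus compound exchange DIV 5, 9. Read-out: LDH enzyme activity, spectrophotometric. DMSO = negative control/baseline; signal loss → cytotoxicity.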

[14] = CCTE_Shafer_MEA_dev_AB: CCTE's Alamar Blue Assay for Cytotoxicity in the Neural Network Formation Assay, Shafer Lab (AID 2284083; active means hit-call score of the fitted dose curve at least 0.9, where 1 is the maximum;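 further: resazurin reduction fluorescence as viability of cultured neurons; twelve days of exposure from plating with re-dosing on DIV 5 and 9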)
Method in brief: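 Rat cortical primary cultures, 1.5 x 10^5 cells/well on MEA; continuous compound exposure over 12 days of network development, re-dosed with full medium change DIV 5 and 9. Alamar Blue fluorescence; loss of signal = cytotoxicity vs DMSO baseline.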

[15] = CCTE_Shafer_MEA_acute_LDH: CCTE's Lactate Dehydrogenase Assay for Cytotoxicity in the Neural Acute Assay, Shafer Lab (AID 2284086; active means hit-call score of the fitted dose curve at least 0.9, where 1 is the maximum;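 further: active means LDH release rises above DMSO vehicle level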)
Method in brief: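 Cytotoxicity readout: spectrophotometric LDH activity in supernatant of rat primary cortical neurons, post-plating day 13 or 15, sampled after 40 min compound exposure; signal gain relative to DMSO baseline.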

[16] = CCTE_Shafer_MEA_dev_mutual_information_norm: CCTE's Neural Network Formation Assay for Mutual Information Normalization, Shafer Lab (AID 2284091)
Method in brief: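 Shared information across electrodes, tracked on days 5, 7, 9 and 12 of network development and collapsed as trapezoidal area under the curve. Rat cortical cultures were treated continuously from plating, with treatment renewed at feeds on DIV 5 and 9; DMSO baseline, negative-direction fit.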

[17] = CCTE_Shafer_MEA_dev_correlation_coefficient_mean: CCTE's Neural Network Formation Assay for Mean Correlation Coefficient, Shafer Lab (AID 2284093)
Method in brief: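 Rat cortical cultures, 1.5 x 10^5 cells/well, dosed from day 0 for 12 days. Spontaneous spikes recorded DIV 5/7/9/12; electrode-pair correlation coefficients averaged, AUC taken. Fit in loss direction vs DMSO.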

Measured: outcome

CP(=O)(O)CC[C@H](N)C(=O)O
inactive: all assays above
